Data taken from PubChem BioAssay AID1159580 (chemical genetic matrix, 2015).
About 2,000 (36%) of roughly 5,500 compounds were called active. Another 18% or so got no clear call; they are omitted. Cut-off read from the data, not from the text of the source: active = normalized growth mostly below about 0.91 (no sharp cut-off); inconclusive = no clear call, values can overlap the other calls; inactive = mostly above about 0.92. The list shows a part of the results.

Experiment: chemical genetic growth profiling, strain panel (AID 1159580);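 note: tested at 20 µM; growth read once vehicle control cultures reached saturation at 30 °C; 1 = growth at the plate median or of vehicle wells; lower values mean less growth of the strain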
Details: growth OD

Measured: normalized growth

CC(=O)O[C@H]1CC[C@]2(C)C3CC(=O)[C@]4(C)C(C(C)=O)=CCC4C3CC[C@H]2C1 (stereo partly specified)
inactive: S. cerevisiae deletion strains, locus YAL021C, strain ccr4, hits give low values 1 | S. cerevisiae deletion strains, locus YAL026C, strain drs2, hits give low values 0.997 | S. cerevisiae deletion strains, locus YAL030W, strain snc1, hits give low values 1 | S. cerevisiae deletion strains, locus YBL061C, strain skt5, hits give low values 0.994 | S. cerevisiae deletion strains, locus YBR009C, strain hhf1, hits give low values 0.996 | S. cerevisiae deletion strains, locus YBR021W, strain FUR4, hits give low values 1 | S. cerevisiae deletion strains, locus YBR023C, strain chs3, hits give low values 0.995 | S. cerevisiae deletion strains, locus YBR171W, strain sec66, hits give low values 0.995 | S. cerevisiae deletion strains, locus YBR229C, strain ROT2, hits give low values 0.997 | S. cerevisiae deletion strains, locus YBR231C, strain swc5, hits give low values 1 | S. cerevisiae deletion strains, locus YBR279W, strain paf1, hits give low values 0.996 | S. cerevisiae deletion strains, locus YCL011C, strain gbp2, hits give low values 0.984 | S. cerevisiae deletion strains, locus YCL016C, strain dcc1, hits give low values 0.992 | S. cerevisiae deletion strains, locus YCL029C, strain bik1, hits give low values 0.987 | S. cerevisiae deletion strains, locus YCL061C, strain MRC1, hits give low values 0.994 | S. cerevisiae deletion strains, locus YCL069W, strain vba3, hits give low values 0.992 | S. cerevisiae deletion strains, locus YCR088W, strain abp1, hits give low values 0.987 | S. cerevisiae deletion strains, locus YDL005C, strain med2, hits give low values 0.984 | S. cerevisiae deletion strains, locus YDL035C, strain GPR1, hits give low values 0.956 | S. cerevisiae deletion strains, locus YDL040C, strain nat1, hits give low values 0.993 | S. cerevisiae deletion strains, locus YDL074C, strain BRE1, hits give low values 0.967 | S. cerevisiae deletion strains, locus YDL101C, strain DUN1, hits give low values 1 | S. cerevisiae deletion strains, locus YDL185W, strain tfp1, hits give low values 1.02 | S. cerevisiae deletion strains, locus YDL192W, strain arf1, hits give low values 0.978 | S. cerevisiae deletion strains, locus YDR001C, strain nth1, hits give low values 0.994 | S. cerevisiae deletion strains, locus YDR069C, strain doa4, hits give low values 1.02 | S. cerevisiae deletion strains, locus YDR101C, strain arx1, hits give low values 0.988 | S. cerevisiae deletion strains, locus YDR137W, strain rgp1, hits give low values 0.924 | S. cerevisiae deletion strains, locus YDR159W, strain sac3, hits give low values 0.921 | S. cerevisiae deletion strains, locus YDR162C, strain NBP2, hits give low values 0.987 | S. cerevisiae deletion strains, locus YDR195W, strain ref2 1 | S. cerevisiae deletion strains, locus YDR297W, strain sur2, hits give low values 0.998 | S. cerevisiae deletion strains, locus YDR318W, strain mcm21, hits give low values 0.988 | S. cerevisiae deletion strains, locus YDR334W, strain swr1, hits give low values 1.01 | S. cerevisiae deletion strains, locus YDR335W, strain msn5, hits give low values 1 | S. cerevisiae deletion strains, locus YDR388W, hits give low values 0.998 | S. cerevisiae deletion strains, locus YDR502C, strain sam2, hits give low values 0.978 | S. cerevisiae deletion strains, locus YEL003W, strain gim4, hits give low values 0.996 | S. cerevisiae deletion strains, locus YEL037C, strain rad23, hits give low values 1.01 | S. cerevisiae deletion strains, locus YEL061C, strain CIN8 (second series), hits give low values 1 | S. cerevisiae deletion strains, locus YEL061C, strain CIN8, hits give low values 0.993 | S. cerevisiae deletion strains, locus YER015W, strain faa2, hits give low values 1 | S. cerevisiae deletion strains, locus YER016W, strain bim1, hits give low values 0.994 | S. cerevisiae deletion strains, locus YER110C, hits give low values 1.01 | S. cerevisiae deletion strains, locus YER111C, strain swi4, hits give low values 1.01 | S. cerevisiae deletion strains, locus YER155C, strain BEM2 (second series), hits give low values 0.963 | S. cerevisiae deletion strains, locus YER155C, strain BEM2, hits give low values 0.983 | S. cerevisiae deletion strains, locus YER167W, strain BCK2, hits give low values 0.982 | S. cerevisiae deletion strains, locus YFR010W, strain ubp6, hits give low values 1 | S. cerevisiae deletion strains, locus YGL078C, strain dbp3, hits give low values 1.01 | S. cerevisiae deletion strains, locus YGL086W, strain mad1, hits give low values 0.968 | S. cerevisiae deletion strains, locus YGL167C, strain pmr1, hits give low values 0.985 | S. cerevisiae deletion strains, locus YGL173C, strain kem1, hits give low values 0.995 | S. cerevisiae deletion strains, locus YGL227W, strain vid30, hits give low values 0.996 | S. cerevisiae deletion strains, locus YGL240W, strain doc1, hits give low values 1.01 | S. cerevisiae deletion strains, locus YGL248W, strain PDE1, hits give low values 0.99 | S. cerevisiae deletion strains, locus YGL253W, strain hxk2, hits give low values 0.982 | S. cerevisiae deletion strains, locus YGR078C, strain PAC10, hits give low values 0.983 | S. cerevisiae deletion strains, locus YGR135W, strain pre9, hits give low values 1.01 | S. cerevisiae deletion strains, locus YGR229C, strain SMI1, hits give low values 0.995 | S. cerevisiae deletion strains, locus YGR252W, strain gcn5, hits give low values 1.05 | S. cerevisiae deletion strains, locus YHR013C, strain ard1, hits give low values 0.934 | S. cerevisiae deletion strains, locus YHR027C, strain rpn1, hits give low values 0.988 | S. cerevisiae deletion strains, locus YHR079C, strain IRE1 (second series), hits give low values 0.997 | S. cerevisiae deletion strains, locus YHR094C, strain hxt1, hits give low values 1 | S. cerevisiae deletion strains, locus YHR129C, strain ARP1, hits give low values 0.982 | S. cerevisiae deletion strains, locus YHR142W, strain chs7, hits give low values 0.972 | S. cerevisiae deletion strains, locus YHR200W, strain rpn10, hits give low values 1.01 | S. cerevisiae deletion strains, locus YIL066C, strain RNR3, hits give low values 0.98 | S. cerevisiae deletion strains, locus YIL073C, strain SPO22, hits give low values 1.03 | S. cerevisiae deletion strains, locus YIL125W, strain kgd1, hits give low values 0.989 | S. cerevisiae deletion strains, locus YIR030C, strain dcg1, hits give low values 0.998 | S. cerevisiae deletion strains, locus YJL092W, strain hpr5, hits give low values 0.988 | S. cerevisiae deletion strains, locus YJL095W, strain BCK1 (second series), hits give low values 0.997 | S. cerevisiae deletion strains, locus YJL095W, strain BCK1, hits give low values 1.02 | S. cerevisiae deletion strains, locus YJL115W, strain asf1, hits give low values 1 | S. cerevisiae deletion strains, locus YJL129C, strain trk1, hits give low values 1.01 | S. cerevisiae deletion strains, locus YJL134W, strain LCB3, hits give low values 0.988 | S. cerevisiae deletion strains, locus YJL154C, strain vps35, hits give low values 1 | S. cerevisiae deletion strains, locus YJL164C, strain tpk1, hits give low values 0.988 | S. cerevisiae deletion strains, locus YJL166W, strain qcr8, hits give low values 0.991 | S. cerevisiae deletion strains, locus YJL168C, strain set2, hits give low values 0.995 | S. cerevisiae deletion strains, locus YJL187C, strain SWE1 (second series), hits give low values 1.01 | S. cerevisiae deletion strains, locus YJR043C, strain POL32, hits give low values 1.01 | S. cerevisiae deletion strains, locus YKL009W, strain mrt4, hits give low values 0.965 | S. cerevisiae deletion strains, locus YKL068W, hits give low values 0.988 | S. cerevisiae deletion strains, locus YKL085W, strain MDH1 (second series), hits give low values 0.992 | S. cerevisiae deletion strains, locus YKL085W, strain MDH1, hits give low values 0.992 | S. cerevisiae deletion strains, locus YKL160W, strain elf1, hits give low values 0.996 | S. cerevisiae deletion strains, locus YKR026C, strain gcn3, hits give low values 0.972 | S. cerevisiae deletion strains, locus YKR091W, strain srl3, hits give low values 0.993 | S. cerevisiae deletion strains, locus YLL001W, strain dnm1, hits give low values 0.986 | S. cerevisiae deletion strains, locus YLL026W, hits give low values 0.994 | S. cerevisiae deletion strains, locus YLL041C, strain sdh2, hits give low values 0.991 | S. cerevisiae deletion strains, locus YLR027C, strain aat2, hits give low values 0.993 | S. cerevisiae deletion strains, locus YLR039C, strain RIC1, hits give low values 1 | S. cerevisiae deletion strains, locus YLR058C, strain SHM2, hits give low values 1.02 | S. cerevisiae deletion strains, locus YLR102C, strain apc9, hits give low values 1 | S. cerevisiae deletion strains, locus YLR221C, strain rsa3, hits give low values 0.978 | S. cerevisiae deletion strains, locus YLR258W, strain gsy2, hits give low values 1 | S. cerevisiae deletion strains, locus YLR262C, strain YPT6 (second series), hits give low values 0.961 | S. cerevisiae deletion strains, locus YLR262C, strain YPT6, hits give low values 0.944 | S. cerevisiae deletion strains, locus YLR268W, strain sec22, hits give low values 0.965 | S. cerevisiae deletion strains, locus YLR320W, strain mms22, hits give low values 0.922 | S. cerevisiae deletion strains, locus YLR330W, strain CHS5, hits give low values 0.969 | S. cerevisiae deletion strains, locus YLR342W, strain FKS1 (second series), hits give low values 0.947 | S. cerevisiae deletion strains, locus YLR342W, strain FKS1, hits give low values 0.976 | S. cerevisiae deletion strains, locus YLR357W, strain rsc2, hits give low values 1.01 | S. cerevisiae deletion strains, locus YLR370C, strain arc18, hits give low values 1.01 | S. cerevisiae deletion strains, locus YLR371W, strain rom2, hits give low values 1.02 | S. cerevisiae deletion strains, locus YLR384C, strain iki3, hits give low values 0.984 | S. cerevisiae deletion strains, locus YML016C, strain PPZ1, hits give low values 1 | S. cerevisiae deletion strains, locus YML032C, strain rad52, hits give low values 1 | S. cerevisiae deletion strains, locus YML120C, strain ndi1, hits give low values 1 | S. cerevisiae deletion strains, locus YML124C, strain tub3, hits give low values 1 | S. cerevisiae deletion strains, locus YMR058W, strain fet3, hits give low values 0.986 | S. cerevisiae deletion strains, locus YMR078C, strain ctf18, hits give low values 0.999 | S. cerevisiae deletion strains, locus YMR125W, strain sto1, hits give low values 1.01 | S. cerevisiae deletion strains, locus YMR129W, hits give low values 0.991 | S. cerevisiae deletion strains, locus YMR205C, strain PFK2, hits give low values 0.95 | S. cerevisiae deletion strains, locus YMR223W, strain ubp8, hits give low values 0.993 | S. cerevisiae deletion strains, locus YMR231W, strain pep5, hits give low values 1.01 | S. cerevisiae deletion strains, locus YMR307W, strain GAS1, hits give low values 0.97 | S. cerevisiae deletion strains, locus YNL067W, strain RPL9B, hits give low values 1.02 | S. cerevisiae deletion strains, locus YNL209W, strain ssb2, hits give low values 1.01 | S. cerevisiae deletion strains, locus YNL233W, strain BNI4, hits give low values 0.988 | S. cerevisiae deletion strains, locus YNL248C, strain rpa49, hits give low values 0.984 | S. cerevisiae deletion strains, locus YNL250W, strain rad50, hits give low values 1.01 | S. cerevisiae deletion strains, locus YNL271C, strain bni1, hits give low values 1.01 | S. cerevisiae deletion strains, locus YNL298W, strain CLA4, hits give low values 1 | S. cerevisiae deletion strains, locus YNL307C, strain MCK1, hits give low values 0.934 | S. cerevisiae deletion strains, locus YNL322C, strain KRE1 (second series), hits give low values 0.975 | S. cerevisiae deletion strains, locus YNR049C, strain mso1, hits give low values 0.99 | S. cerevisiae deletion strains, locus YNR052C, strain pop2, hits give low values 1.03 | S. cerevisiae deletion strains, locus YOL006C, strain TOP1, hits give low values 0.907 | S. cerevisiae deletion strains, locus YOL012C, strain htz1 1.19 | S. cerevisiae deletion strains, locus YOL147C, strain pex11, hits give low values 1 | S. cerevisiae deletion strains, locus YOR001W, strain rrp6, hits give low values 0.995 | S. cerevisiae deletion strains, locus YOR061W, strain CKA2, hits give low values 1 | S. cerevisiae deletion strains, locus YOR069W, strain VPS5, hits give low values 0.997 | S. cerevisiae deletion strains, locus YOR070C, strain gyp1, hits give low values 1.01 | S. cerevisiae deletion strains, locus YOR080W, strain dia2, hits give low values 1.01 | S. cerevisiae deletion strains, locus YOR083W, strain WHI5, hits give low values 1 | S. cerevisiae deletion strains, locus YOR106W, strain vam3, hits give low values 1.01 | S. cerevisiae deletion strains, locus YOR136W, strain idh2, hits give low values 0.984 | S. cerevisiae deletion strains, locus YOR144C, strain elg1, hits give low values 1 | S. cerevisiae deletion strains, locus YOR184W, strain ser1, hits give low values 0.893 | S. cerevisiae deletion strains, locus YOR265W, strain rbl2, hits give low values 1 | S. cerevisiae deletion strains, locus YOR270C, strain vph1, hits give low values 0.843 | S. cerevisiae deletion strains, locus YOR290C, strain snf2, hits give low values 0.996 | S. cerevisiae deletion strains, locus YOR316C, strain cot1, hits give low values 0.996 | S. cerevisiae deletion strains, locus YPL051W, strain arl3, hits give low values 0.998 | S. cerevisiae deletion strains, locus YPL078C, strain atp4, hits give low values 0.991 | S. cerevisiae deletion strains, locus YPL106C, strain sse1, hits give low values 0.976 | S. cerevisiae deletion strains, locus YPL240C, strain hsp82, hits give low values 0.995 | S. cerevisiae deletion strains, locus YPL241C, strain CIN2, hits give low values 0.988 | S. cerevisiae deletion strains, locus YPR119W, strain clb2, hits give low values 1 | S. cerevisiae deletion strains, locus YPR141C, strain kar3, hits give low values 1 | S. cerevisiae deletion strains, locus YPR163C, strain tif3, hits give low values 0.983 | S. cerevisiae deletion strains, locus YPR167C, strain met16, hits give low values 0.994 | S. cerevisiae deletion strains, strain wtn01, hits give low values 0.973 | S. cerevisiae strains, strain wild type, hits give low values 0.996
active: S. cerevisiae deletion strains, locus YDR392W, strain spt3, hits give low values 0.628 | S. cerevisiae deletion strains, locus YKR001C, strain vps1, hits give low values 0.897 | S. cerevisiae deletion strains, locus YLR418C, strain cdc73, hits give low values 0.839 | S. cerevisiae deletion strains, locus YNL071W, strain lat1, hits give low values 0.91
